Out of some 5,500 compounds screened, about 2,000 (36%) were called active. Roughly 18% stayed inconclusive and do not appear here. Cut-off read from the data, not from the text of the source: active = normalized growth mostly below about 0.91 (no sharp cut-off); inconclusive = no clear call, values can overlap the other calls; inactive = mostly above about 0.92. The list shows a part of the results.
Test: chemical genetic growth profiling, strain panel (AID 1159580);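 note: tested at 20 µM; growth read once vehicle control cultures reached saturation at 30 °C; 1 = growth at the plate median or of vehicle wells; lower values mean less growth of the strain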
Conditions: growth OD
[1] = S. cerevisiae deletion strains, locus YAL013W, strain DEP1, stronger effect = lower value
[2] = S. cerevisiae deletion strains, locus YGR229C, strain SMI1, stronger effect = lower value
[3] = S. cerevisiae deletion strains, locus YJR075W, strain HOC1, stronger effect = lower value
[4] = S. cerevisiae deletion strains, locus YMR263W, strain SAP30, stronger effect = lower value
[5] = S. cerevisiae deletion strains, locus YMR307W, strain GAS1, stronger effect = lower value
[6] = S. cerevisiae deletion strains, locus YNL128W, strain TEP1, stronger effect = lower value
[7] = S. cerevisiae deletion strains, locus YPL241C, strain CIN2, stronger effect = lower value

Measured: normalized growth

CCN(CC)C(C)C(=O)N1c2ccccc2Sc2ccccc21 (stereo not given)
inactive: [1] 1 | S. cerevisiae deletion strains, locus YAL040C, strain CLN3, stronger effect = lower value 1.02 | S. cerevisiae deletion strains, locus YCL061C, strain MRC1 (second series), stronger effect = lower value 1.01 | S. cerevisiae deletion strains, locus YDR363W, strain ESC2, stronger effect = lower value 1 | S. cerevisiae deletion strains, locus YER002W, strain NOP16, stronger effect = lower value 1.02 | [2] 1.04 | [3] 1.07 | [4] 1.01 | [5] 0.999 | [6] 0.997 | S. cerevisiae deletion strains, locus YNL175C, strain NOP13, stronger effect = lower value 1.04 | S. cerevisiae deletion strains, locus YNL197C, strain WHI3, stronger effect = lower value 1.03 | S. cerevisiae deletion strains, locus YNL224C, strain SQS1, stronger effect = lower value 1.02 | S. cerevisiae deletion strains, locus YOR083W, strain WHI5 (second series), stronger effect = lower value 1.02 | [7] 1.01

CC(CN1c2ccccc2Sc2cccnc21)N(C)C (stereo not given)
inactive: [1] 1.02 | S. cerevisiae deletion strains, locus YBR021W, strain FUR4, stronger effect = lower value 0.987 | S. cerevisiae deletion strains, locus YBR229C, strain ROT2, stronger effect = lower value 1.02 | S. cerevisiae deletion strains, locus YCL029C, strain bik1, stronger effect = lower value 0.988 | S. cerevisiae deletion strains, locus YDL035C, strain GPR1, stronger effect = lower value 1.02 | S. cerevisiae deletion strains, locus YDL074C, strain BRE1, stronger effect = lower value 1.04 | S. cerevisiae deletion strains, locus YDL101C, strain DUN1, stronger effect = lower value 1.03 | S. cerevisiae deletion strains, locus YDL134C, strain PPH21, stronger effect = lower value 1.01 | S. cerevisiae deletion strains, locus YDL192W, strain arf1, stronger effect = lower value 0.993 | S. cerevisiae deletion strains, locus YDR101C, strain arx1, stronger effect = lower value 0.979 | S. cerevisiae deletion strains, locus YDR150W, strain NUM1, stronger effect = lower value 1.02 | S. cerevisiae deletion strains, locus YDR162C, strain NBP2, stronger effect = lower value 1.04 | S. cerevisiae deletion strains, locus YDR318W, strain mcm21, stronger effect = lower value 0.983 | S. cerevisiae deletion strains, locus YDR388W, stronger effect = lower value 0.994 | S. cerevisiae deletion strains, locus YDR502C, strain sam2, stronger effect = lower value 1.01 | S. cerevisiae deletion strains, locus YEL061C, strain CIN8, stronger effect = lower value 1.02 | S. cerevisiae deletion strains, locus YER110C, stronger effect = lower value 0.978 | S. cerevisiae deletion strains, locus YER155C, strain BEM2, stronger effect = lower value 1.01 | S. cerevisiae deletion strains, locus YER167W, strain BCK2, stronger effect = lower value 1.02 | S. cerevisiae deletion strains, locus YGL078C, strain dbp3, stronger effect = lower value 0.988 | S. cerevisiae deletion strains, locus YGL086W, strain mad1, stronger effect = lower value 0.992 | S. cerevisiae deletion strains, locus YGL248W, strain PDE1, stronger effect = lower value 1.02 | S. cerevisiae deletion strains, locus YGR078C, strain PAC10, stronger effect = lower value 1.02 | S. cerevisiae deletion strains, locus YGR135W, strain pre9, stronger effect = lower value 1.01 | [2] 1.05 | S. cerevisiae deletion strains, locus YGR252W, strain gcn5, stronger effect = lower value 0.956 | S. cerevisiae deletion strains, locus YHR030C, strain SLT2, stronger effect = lower value 1.01 | S. cerevisiae deletion strains, locus YHR079C, strain IRE1 (second series), stronger effect = lower value 0.999 | S. cerevisiae deletion strains, locus YHR094C, strain hxt1, stronger effect = lower value 1 | S. cerevisiae deletion strains, locus YHR129C, strain ARP1, stronger effect = lower value 1 | S. cerevisiae deletion strains, locus YHR200W, strain rpn10, stronger effect = lower value 0.995 | S. cerevisiae deletion strains, locus YIL066C, strain RNR3, stronger effect = lower value 1.01 | S. cerevisiae deletion strains, locus YIL073C, strain SPO22, stronger effect = lower value 0.999 | S. cerevisiae deletion strains, locus YIL125W, strain kgd1, stronger effect = lower value 0.999 | S. cerevisiae deletion strains, locus YIR030C, strain dcg1, stronger effect = lower value 0.992 | S. cerevisiae deletion strains, locus YJL095W, strain BCK1, stronger effect = lower value 1.01 | S. cerevisiae deletion strains, locus YJL134W, strain LCB3, stronger effect = lower value 1.05 | S. cerevisiae deletion strains, locus YJL168C, strain set2, stronger effect = lower value 0.998 | S. cerevisiae deletion strains, locus YJL187C, strain SWE1 (second series), stronger effect = lower value 1.02 | S. cerevisiae deletion strains, locus YJR043C, strain POL32, stronger effect = lower value 1.01 | [3] 1.02 | S. cerevisiae deletion strains, locus YKL009W, strain mrt4, stronger effect = lower value 1 | S. cerevisiae deletion strains, locus YKL068W, stronger effect = lower value 1 | S. cerevisiae deletion strains, locus YKL085W, strain MDH1 (second series), stronger effect = lower value 0.995 | S. cerevisiae deletion strains, locus YKL085W, strain MDH1, stronger effect = lower value 0.995 | S. cerevisiae deletion strains, locus YKL190W, strain CNB1, stronger effect = lower value 1.03 | S. cerevisiae deletion strains, locus YKR001C, strain vps1, stronger effect = lower value 0.999 | S. cerevisiae deletion strains, locus YLR039C, strain RIC1, stronger effect = lower value 1.06 | S. cerevisiae deletion strains, locus YLR058C, strain SHM2, stronger effect = lower value 1.01 | S. cerevisiae deletion strains, locus YLR102C, strain apc9, stronger effect = lower value 0.991 | S. cerevisiae deletion strains, locus YLR262C, strain YPT6, stronger effect = lower value 1.15 | S. cerevisiae deletion strains, locus YLR268W, strain sec22, stronger effect = lower value 0.998 | S. cerevisiae deletion strains, locus YLR330W, strain CHS5, stronger effect = lower value 1.01 | S. cerevisiae deletion strains, locus YLR342W, strain FKS1 (second series), stronger effect = lower value 1.03 | S. cerevisiae deletion strains, locus YLR371W, strain rom2, stronger effect = lower value 0.995 | S. cerevisiae deletion strains, locus YLR418C, strain cdc73, stronger effect = lower value 1.04 | S. cerevisiae deletion strains, locus YML016C, strain PPZ1, stronger effect = lower value 1.02 | S. cerevisiae deletion strains, locus YML032C, strain rad52, stronger effect = lower value 0.989 | S. cerevisiae deletion strains, locus YML124C, strain tub3, stronger effect = lower value 0.998 | S. cerevisiae deletion strains, locus YMR078C, strain ctf18, stronger effect = lower value 0.999 | S. cerevisiae deletion strains, locus YMR223W, strain ubp8, stronger effect = lower value 0.995 | [4] 1.03 | [5] 1.06 | S. cerevisiae deletion strains, locus YNL067W, strain RPL9B, stronger effect = lower value 1.02 | [6] 1.02 | S. cerevisiae deletion strains, locus YNL153C, strain GIM3, stronger effect = lower value 1.03 | S. cerevisiae deletion strains, locus YNL233W, strain BNI4, stronger effect = lower value 1.01 | S. cerevisiae deletion strains, locus YNL250W, strain rad50, stronger effect = lower value 0.992 | S. cerevisiae deletion strains, locus YNL271C, strain bni1, stronger effect = lower value 1.01 | S. cerevisiae deletion strains, locus YNL298W, strain CLA4, stronger effect = lower value 0.988 | S. cerevisiae deletion strains, locus YNL307C, strain MCK1, stronger effect = lower value 0.991 | S. cerevisiae deletion strains, locus YNL322C, strain KRE1, stronger effect = lower value 1.01 | S. cerevisiae deletion strains, locus YNR052C, strain pop2, stronger effect = lower value 0.994 | S. cerevisiae deletion strains, locus YOL006C, strain TOP1, stronger effect = lower value 1.03 | S. cerevisiae deletion strains, locus YOL012C, strain htz1 0.957 | S. cerevisiae deletion strains, locus YOL147C, strain pex11, stronger effect = lower value 0.991 | S. cerevisiae deletion strains, locus YOR061W, strain CKA2, stronger effect = lower value 1.02 | S. cerevisiae deletion strains, locus YOR069W, strain VPS5, stronger effect = lower value 1 | S. cerevisiae deletion strains, locus YOR136W, strain idh2, stronger effect = lower value 0.979 | S. cerevisiae deletion strains, locus YOR144C, strain elg1, stronger effect = lower value 0.999 | S. cerevisiae deletion strains, locus YOR184W, strain ser1, stronger effect = lower value 0.985 | S. cerevisiae deletion strains, locus YOR316C, strain cot1, stronger effect = lower value 0.997 | S. cerevisiae deletion strains, locus YPL055C, strain LGE1, stronger effect = lower value 1.04 | [7] 1 | S. cerevisiae deletion strains, locus YPR119W, strain clb2, stronger effect = lower value 0.995 | S. cerevisiae deletion strains, locus YPR141C, strain kar3, stronger effect = lower value 0.997 | S. cerevisiae deletion strains, locus YPR163C, strain tif3, stronger effect = lower value 1 | S. cerevisiae deletion strains, locus YPR167C, strain met16, stronger effect = lower value 1 | S. cerevisiae deletion strains, strain wtn01, stronger effect = lower value 1.01 | S. cerevisiae strains, strain wild type, stronger effect = lower value 1.01
